# Bioassay records as filed in PubChem BioAssay.
# Rows were chosen to be rich in hits. Some 0.63% of all compounds tested hit in one or more screens of this group.
# TSHR antagonist: blocks TSH signaling through the human TSH receptor; TSHR-expressing cells, TSH-stimulated cAMP HTRF, 2 h; active compounds read low; activity change, negative = inhibition, % at 11.5 µM; hit rate 0.2% among 330,000;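 active = activity change below a set negative limit, meaning inhibition stronger than a set level, cut at about -70% in these data; inconclusive = activity change between two set negative limits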; note: % is set by controls: 0 for no effect and ±100 for the full control effect
#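 TSHR-expressing cells, 200/well, pre-treated with compound, then stimulated with EC80 TSH (4nM final) for 2 hours at 37 deg C. cAMP measured by competitive HTRF: anti-cAMP cryptate antibody in lysis buffer plus cAMP-d2, read after 30 minutes at room temperature.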
# gsp ag: activates gsp, the McCune-Albright syndrome mutation. gsp mutant cells, cAMP HTRF, 30 min. Potency, µM (doses to about 76.9 µM), for inactives: at the highest dose activation (cAMP increase), usual class: activators. hit rate 0.13% among 340,000. AID 624287; active = well fitted activation curve with a large enough effect; inconclusive = small, poorly fitted or top-dose-only effect, or another doubt; inactive = no such curve, though single readings can be large or run the other way; cell line not stated here;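 note: phosphodiesterase inhibitor Ro 20-1724 added with compounds to block cAMP breakdown; potency is the fitted concentration of half-maximal effect; nearly all actives have a fitted effect of over 60% in size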
#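 Cells stably selected in G418 were plated at 2000/well, grown 16-24 hr, then given compounds in DMSO with the PDE inhibitor […] (300 uM solution added) for 30 min at 37C; cAMP was read by HTRF.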
# gsp antag: antagonists of gsp mutant (McCune-Albright syndrome); Potency, µM (series often up to 76.9 µM), inactives show at the top dose activity change, negative = inhibition, hits mostly inhibitors; hit rate 0.4% among 340,000; gsp-mutant cells, cAMP HTRF, 30 min; AID 624288; calls by dose curve; cell line not stated here;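 note: intracellular cAMP measured with PDE inhibitor Ro 20-1724 present during compound exposure; potency is the fitted concentration of half-maximal effect; % is set by controls: 0 for no effect and ±100 for the full control effect; nearly all actives have a fitted effect of over 65% in size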
#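 HTRF cAMP measurement after 30 min RT detection following 30 min, 37C compound treatment alongside […] (added as 300 uM solution) in G418-selected cells seeded at 2000/well and grown 16–24 h.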
# ASM inhibitor: human S-ASM enzyme inhibition; placental ASM, HMU-PC fluorogenic substrate, 60 min; Potency, µM (doses to about 57.5 µM), inactives show at the highest dose activity change, negative = inhibition, hits mostly inhibitors; hit rate 0.006% among 340,000; AID 504937; active = well fitted inhibition curve with a large enough effect; inconclusive = small, poorly fitted or top-dose-only effect; inactive = no such curve, though single readings can be large or run the other way; note: potency is the fitted concentration of half-maximal effect
# Target sequence (P17405 47-631 limits assumed): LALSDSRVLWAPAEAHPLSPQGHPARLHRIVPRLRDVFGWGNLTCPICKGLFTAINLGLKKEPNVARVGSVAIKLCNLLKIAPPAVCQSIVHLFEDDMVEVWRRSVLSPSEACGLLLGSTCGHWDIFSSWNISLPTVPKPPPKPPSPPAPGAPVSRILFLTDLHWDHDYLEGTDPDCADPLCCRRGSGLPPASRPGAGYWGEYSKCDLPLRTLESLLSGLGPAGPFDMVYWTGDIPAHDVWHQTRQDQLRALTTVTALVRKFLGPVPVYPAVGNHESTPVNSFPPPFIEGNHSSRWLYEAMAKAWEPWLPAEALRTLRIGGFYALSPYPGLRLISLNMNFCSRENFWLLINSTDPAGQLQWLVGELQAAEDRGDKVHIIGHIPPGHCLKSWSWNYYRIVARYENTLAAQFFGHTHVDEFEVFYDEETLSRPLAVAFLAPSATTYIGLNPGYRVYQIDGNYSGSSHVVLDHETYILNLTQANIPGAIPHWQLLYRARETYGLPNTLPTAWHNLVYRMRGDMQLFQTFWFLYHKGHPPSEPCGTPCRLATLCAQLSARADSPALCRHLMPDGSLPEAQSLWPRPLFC
#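 Steps: dispense placental human ASM, pin compound, wait 10 min at room temperature, add HMU-PC0 substrate at 9 uM final, incubate 60 min at 37 °C, add stop solution raising pH to 10, read fluorescence.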
# The depositor's hits bear a star; i = inactive; ? = inconclusive; . = no result shown; [ ] = dose if it differs, or a comment.
SMILES,TSHR antagonist,gsp ag,gsp antag,ASM inhibitor
COc1ccc2nc3oc(C(=O)NCCCOC(C)C)cc3cc2c1,16.0,?,50.1µM*,228.4%
Cc1ccc(C)c(N2CCN(C(=O)Nc3ccc4c(c3)N(C)C(=O)CS4)CC2)c1,-29.8,16.4%,39.8µM*,-14.1%
Cc1cc(/C=C2/NC(=O)N(Cc3ccccc3F)C2=O)c(C)n1C(C)C,3.4,-5.5%[15.4 µM],11.2µM*,61.1%
CCOCCCNC(=S)N1CCC(NC(=O)C23CC4CC(CC(C4)C2)C3)CC1,-7.2,1.1%[15.4 µM],5.2%,-4.1%
Cc1ccc(S(=O)(=O)Nc2nc3ccccc3nc2Nc2cccc(S(=O)(=O)N3CCCC3)c2)cc1,-41.6,?,31.6µM*,298.6%
O=C1NC[C@H](Cc2ccccc2)N(CC2CCN(CC3CCCC3)CC2)C1=O,.,.,-8.1%,-6.1%
COc1ccc(-n2c(=O)c3c4c(sc3n(CC(=O)NCC3CCCO3)c2=O)CN(C(C)=O)CC4)cc1OC (stereo unspecified),.,-56.6%,.,.
COc1ccc(CN2C(=O)c3cccnc3C2=O)cc1S(=O)(=O)N1CCCC(C)C1 (stereo unspecified),19.4,7.94µM*,14.5%,-1.5%
Cc1ccccc1S(=O)(=O)Nc1nc2ccccc2nc1Cl,22.7,11.2µM*,8.3%,21.0%
Cc1cc(C)c(C(=O)N2CCCC(N3CCN(c4cccc(C(F)(F)F)c4)CC3)C2)o1 (stereo unspecified),-8.2,?,50.1µM*,-0.8%
CCOCCn1ccc2c(OCC(=O)Nc3ccc(OC)c(OC)c3)cccc2c1=O,-28.8,-23.2%[15.4 µM],35.5µM*,-1.3%
CCn1nc(NC(=O)c2ccccn2)c2cc3cc(C)ccc3nc21,-20.7,?,35.5µM*,i
COc1ccc(S(=O)(=O)N2CCOCC2)cc1NC(=O)CSc1cccc[n+]1[O-],12.9,15.8µM*,23.8%,5.2%
CCc1cc(CNC(=O)CC2C(=O)NCCN2Cc2ccc(-c3ccccc3)cc2)on1 (stereo unspecified),-113.1*,-9.2%,-6.1%,-1.5%
O=C(CC1C(=O)NCCN1Cc1ccc(-c2ccccc2)cc1)NCc1ccccc1 (stereo unspecified),4.0,-12.6%[15.4 µM],-13.2%,-1.5%
Cc1c(NC(=O)C(C)OC(=O)c2ccc([N+](=O)[O-])cc2Cl)c(=O)n(-c2ccccc2)n1C (stereo unspecified),.,?,0.2%,.
CCOc1ccc(NC(=O)CCC(=O)c2ccc(OC)cc2)cc1,15.2,23.6%,4.6%,-5.6%
CC1=C(C(=O)Nc2cc(C(=O)N3CCN(c4cccc(C)c4C)CC3)ccc2C)SCCO1,10.4,12.8%,50.1µM*,-3.0%
c1cc2[nH]snc2c2nc(C3CC3)nc12,-0.1,25.1µM*,5.0%,13.4%
CC(C)OCCCn1c(=O)c2ccccc2n2c(CCC(=O)N3CCN(c4ccccn4)CC3)nnc12,-5.2,20µM*,-7.6%,-2.1%
CCOC(=O)C1(CCc2ccccc2)CCN(Cc2cccc3nccnc23)CC1,-3.6,7.8%,-7.6%,-4.1%
Cc1ccc2nc3c(cc2c1)c(NC(=O)c1ccccn1)nn3CC(C)C,1.5,19.3%,4.8%,2.6%
Cc1cc(OC(=O)c2ccccc2Cl)cc(=O)n1C,0.0,-18.3%,39.8µM*,-0.6%
COC(=O)Sc1nc(N2CCOCC2)c2c(c1C#N)CC(C)(C)OC2,5.6,14.1µM*,14.8%,1.4%
Cc1ccccc1NS(=O)(=O)c1cc(C(=O)Nc2cccc(N(C)S(C)(=O)=O)c2)ccc1C,-6.4,18.0%,-28.7%,-16.4%
SMILES,TSHR antagonist,gsp ag,gsp antag,ASM inhibitor
CN(c1cccc(NC(=O)c2ccc(Cl)c(S(=O)(=O)Nc3ccccc3)c2)c1)S(C)(=O)=O,-40.9,-12.4%,8.91µM*,-16.4%
Cc1ccc(NC(=O)C2CCC(CNC(=O)[C@@H]3Cc4ccccc4CN3)CC2)c(C)c1 (stereo partly specified),18.0,60.0%,13.4%,-0.7%
CCCCc1nnc(NC(=O)CCc2ccccc2)s1,73.3,-1.0%,11.9%,1.4%
CC(CCC(=O)O)C1CC[C@H]2C3CCC4CC(=O)CCC4(C)[C@H]3CC(=O)C12C (stereo partly specified),0.7,3.1%,-16.6%,0.8%
C=CS(=O)(=O)c1ccc(Oc2ccc(S(=O)(=O)C=C)cc2)cc1,-89.5*,5.4%,-2.8%,2.5%
CCc1ccccc1Nc1nn2c(=O)c3ccc(C(=O)NCc4cccs4)cc3nc2s1,30.4,.,.,.
Cc1c(C(=O)NNC(=S)Nc2cccc(Cl)c2)nnn1-c1ccccc1,-5.6,-11.6%,-25.6%,-3.0%
C=CCOc1c(Cl)cc(CNc2ccc(C)c(Cl)c2)cc1OC,-1.3,.,.,.
Cc1cccc(S(=O)(=O)Nc2nc3ccccc3nc2Nc2ccc3c(c2)OCO3)c1,-10.6,18.5%[15.4 µM],28.2µM*,17.6%
COc1cc(/C=C2/SC(=O)NC2=O)ccc1Oc1ccc([N+](=O)[O-])cc1[N+](=O)[O-],-21.4,?,25.1µM*,-1.9%
CCOc1ccc(/C(O)=C2/C(=O)C(=O)N(c3ccccn3)C2c2ccc(Cl)cc2)c(C)c1 (stereo unspecified),2.2,?,3.2%,-10.8%
O=C(COc1c(Br)cc(Br)c2cccnc12)N1CCCCC1,8.8,6.31µM*,-4.0%,-1.8%
CCOc1ccc(/C(O)=C2/C(=O)C(=O)N(c3ccccn3)C2c2ccc(C)cc2)c(C)c1 (stereo unspecified),-6.4,39.8µM*,7.7%,-4.0%
Cc1ccc(NC2=C(Cl)C(=O)c3ccccc3C2=O)cc1,6.0,2.2%,2.1%,0.9%
Cc1ccc2[nH]c(=O)c(CN(CCCN(C)C)C(=O)Nc3ccc(F)cc3)cc2c1,-3.6,-7.9%[15.4 µM],7.08µM*,1.1%
CC1(C)CC(=O)C=C(c2n[nH]nc2-c2ccccc2)C1,.,-41.7%,.,.
C=CCOc1c(Cl)cc(CNc2ccc(N(C)C)cc2)cc1OC,-107.9*,14.5%,?,21.2%
COc1ccc(S(=O)(=O)N2CCCCC2)cc1NC(=O)CSc1ncnc2ccccc12,7.9,20µM*,26.8%,-7.3%
CNC(=O)Nc1ccccc1C(=O)Nc1ccccc1,1.2,-6.8%,-0.3%,2.6%
O=C(O)c1ccc2c(c1)C(=O)N([C@H](Cc1ccc(Cl)cc1)C(=O)O)C2=O,-4.8,.,.,.
COc1ccccc1N1CC(C(=O)Nc2ccccc2N2CCCC2)CC1=O (stereo unspecified),-2.7,5.8%[15.4 µM],-5.3%,8.1%
COc1cccc(Oc2cncnc2-c2ccc(OC)cc2O)c1,-5.4,14.2%,28.2µM*,-8.5%
CCN(CC(=O)Nc1ccc(OC)cc1)C(=O)C1CC(=O)N(Cc2ccccc2)C1 (stereo unspecified),.,-106.9%,.,.
COc1ccc(NC(=O)c2ccc(-n3cncn3)c([N+](=O)[O-])c2)cc1,-8.8,-12.0%,-6.8%,1.7%
Cc1cc(C(=O)CSc2nnc(C3CC3)n2C2CC2)c(C)n1C(C)C,-9.5,-15.5%,4.5%,6.0%
C[C@H](CO)N1C[C@H](C)[C@@H](CN(C)S(=O)(=O)c2ccccc2)OCc2cnnn2CCCC1=O,.,-65.0%,.,.
